Screening results (PubChem)
ALDH1A1 inh: qHTS Assay for Inhibitors of Aldehyde Dehydrogenase 1 (ALDH1A1) | Purified ALDH1A1, NADH fluorescence, propionaldehyde substrate | Potency, µM (highest dose often 75.3 µM), hits mostly inhibitors | 220,000 tested, 7.3% active | AID 1030, 2008
Target sequence (P00352 whole entry, looked up): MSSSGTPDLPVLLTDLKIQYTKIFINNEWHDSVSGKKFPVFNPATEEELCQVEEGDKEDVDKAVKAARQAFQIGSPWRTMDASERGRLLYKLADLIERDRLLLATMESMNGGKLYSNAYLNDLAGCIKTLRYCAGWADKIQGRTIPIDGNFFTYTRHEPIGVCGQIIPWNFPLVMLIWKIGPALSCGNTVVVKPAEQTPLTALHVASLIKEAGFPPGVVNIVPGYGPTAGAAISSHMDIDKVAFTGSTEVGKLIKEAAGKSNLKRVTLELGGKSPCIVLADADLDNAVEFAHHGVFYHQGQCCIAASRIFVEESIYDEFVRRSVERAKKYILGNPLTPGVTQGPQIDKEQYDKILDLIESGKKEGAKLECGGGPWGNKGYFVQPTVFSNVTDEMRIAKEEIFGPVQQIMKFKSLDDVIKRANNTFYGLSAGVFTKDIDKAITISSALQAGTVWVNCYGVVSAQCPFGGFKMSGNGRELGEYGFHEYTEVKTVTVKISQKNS
IMPase inh: qHTS Assay for Identifying the Cell-Membrane Permeable IMPase Inhibitors; Inositol monophosphatase 1 (Rattus norvegicus), P97697; CHO-M1 cells, IP1 accumulation, HTRF TR-FRET ratio; inhibition (IP1 accumulation), % at 46.1 µM; 120,000 tested, under 10 active; AID 901, 2007; active = well fitted curve in the direction sought with a large enough effect in the signal ratio, not every such curve was filed as active; inconclusive = small, poorly fitted or top-dose-only effect, or a change in a side signal; inactive = no such curve, though single readings can be large or run the other way; the % refers to the signal ratio;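 also: cells stimulated with carbachol in lithium chloride buffer; higher means more IMPase inhibition seen as more IP1 and lower FRET ratio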
Target sequence (P97697 whole entry, looked up): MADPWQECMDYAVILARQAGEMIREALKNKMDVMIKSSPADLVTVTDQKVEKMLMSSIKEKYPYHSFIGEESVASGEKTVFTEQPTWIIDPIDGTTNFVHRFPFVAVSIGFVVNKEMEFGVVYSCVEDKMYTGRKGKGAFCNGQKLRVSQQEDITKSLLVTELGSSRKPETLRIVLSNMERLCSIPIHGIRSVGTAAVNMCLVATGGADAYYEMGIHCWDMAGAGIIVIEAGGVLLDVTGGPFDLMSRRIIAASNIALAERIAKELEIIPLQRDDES
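CHO-M1, 2000 cells/well, cultured 16–30 h; cpd up to 46 uM; carbachol (50 uM solution, stimulation buffer w/ 50 mM LiCl, pH 7.4), 30 min 37C; IP-One TR-FRET, 10 min RT; Ex 320/Em 665, 620; Hill-fit AC50.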
HPGD inh: qHTS Assay for Inhibitors of HPGD (15-Hydroxyprostaglandin Dehydrogenase); 15-hydroxyprostaglandin dehydrogenase [NAD(+)] (Homo sapiens), P15428; purified HPGD, NADH fluorescence kinetic, PGE2 substrate; Potency, µM, most hits filed as inhibitors; 150,000 tested, 4.3% active
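NADH formation kinetics: reaction with 30 uM PGE2 and 1 mM NAD+ (final), 20 nM enzyme, Tris-HCl pH 8 with Tween 20, after 15 min compound preincubation at room temperature. Fluorescence change, last versus first of five reads.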
Of the large screens only hits and unclear results are named; the others gave an inactive call. Hits are enriched below; roughly 9% of the tested compounds scored in any of these assays. Unless noted, calls follow the shape of the dose curve; as a rule, active = well fitted inhibition curve with a large enough effect (not every such curve was filed as active); inconclusive = small, poorly fitted or top-dose-only effect, or another doubt; inactive = no such curve, though single readings can be large or run the other way.

O=C(Oc1ccc(N(Cc2cccs2)C2=NS(=O)(=O)c3ccccc32)cc1)c1ccc(Cl)cc1	ALDH1A1 inh 22µM
COc1ccc(NC(=O)N2CC[C@@]3(CCCN(C(=O)c4c(C)noc4C)C3)C2)cc1	ALDH1A1 inh inconclusive (no result: IMPase inh)
O=C(NC(=S)Nc1ccc(CN2CCOCC2)cc1)c1cccc([N+](=O)[O-])c1	ALDH1A1 inh 12.6µM (no result: IMPase inh)
CCOC(=O)c1sc2ncn(/N=C/c3ccc(O)cc3)c(=O)c2c1C	ALDH1A1 inh 20µM (no result: IMPase inh, HPGD inh)
CC1=C(C(=O)OC(C)C)C(/C=C/c2ccccc2)NC(=O)N1 (stereo unspecified)	none
COc1ccc(S(=O)(=O)N2CCCCCC2)cc1N(C)S(=O)(=O)c1ccc(C)cc1	ALDH1A1 inh inconclusive (no result: HPGD inh)
O=C(O)/C(=C\c1ccc(Cl)cc1)c1ccc(F)cc1	none (no result: IMPase inh, HPGD inh)
O=C(c1ccco1)n1nc(-c2ccccc2)nc1SCc1ccccc1	HPGD inh 18µM
COc1ccc(-c2cnc(SCC(=O)Nc3ccc4c(c3)OCO4)n2Cc2ccco2)cc1	ALDH1A1 inh 11µM
Cn1c(SCc2ccccn2)nnc1-c1ccncc1	none
CCC(=O)Nc1ccc(C(=O)NNC(=O)Cc2ccccc2)cc1	none
CCN1C(=O)/C(=C\N2CCCCCC2)SC1=S	ALDH1A1 inh inconclusive (no result: HPGD inh)
Cc1cc(C)c(NC(=O)c2ccccc2C(=O)c2ccccc2)c(C)c1	none (no result: IMPase inh, HPGD inh)
O=S(=O)(/N=C(/Nc1ccc(F)c(F)c1F)c1ccccc1)c1ccccc1	none (no result: IMPase inh)
CC(OC(=O)c1oc2ccccc2c1CSC1CCCCC1)C(=O)NC(N)=O (stereo unspecified)	ALDH1A1 inh 2µM (no result: IMPase inh)
CO[C@H]1COC(=O)[C@@H](C)COC(=O)[C@@H](Cc2ccccc2)NC(=O)C/C=C\[C@H]1C	none (no result: IMPase inh, HPGD inh)
Cc1ccc(-c2ccc(/C=N/NC(=O)c3ccccc3O)o2)cc1	none (no result: IMPase inh, HPGD inh)
Cc1ccc(NC2=CC(=O)C(=O)c3ccccc32)cc1	ALDH1A1 inh inconclusive, IMPase inh inconclusive, HPGD inh 20µM
Cc1cc(NC(=O)CN2CCN(C/C=C/c3ccccc3)CC2)c([N+](=O)[O-])cc1C	none (no result: IMPase inh)
COC(=O)C1=C(C)NC(=O)/C1=C\c1cc(C)n(-c2c(C)cccc2C)c1C	ALDH1A1 inh 18µM
CCN(CC)S(=O)(=O)c1ccc(N2CCOCC2)c(NC(=O)c2cc(-c3ccccn3)nc3ccccc23)c1	ALDH1A1 inh 3.5µM (no result: IMPase inh, HPGD inh)
Cc1ccc(-c2n[nH]c(=S)n2/N=C/c2cccs2)cc1	ALDH1A1 inh inconclusive, HPGD inh 12.6µM
Cc1nc(N2CCN(S(=O)(=O)c3cccc4nonc34)CC2)c2c3c(sc2n1)CCCC3	ALDH1A1 inh inconclusive
CC1CN(c2ccc(Cl)cc2[N+](=O)[O-])CCN1S(C)(=O)=O (stereo unspecified)	none (no result: IMPase inh, HPGD inh)
CCCn1[nH]cc(SC)c(=O)c1=O	ALDH1A1 inh 22µM
CC(c1ccccc1)N1C(=O)CC(Sc2ncccc2C(=O)O)C1=O (stereo unspecified)	none
O=C(Nn1c(C2CCC2)nc2ccccc2c1=O)c1cccs1	none (no result: IMPase inh, HPGD inh)
COS(C)(=O)=O	none (no result: IMPase inh)
Cc1ncc(CO)c(CN)c1O	none (no result: IMPase inh)
CCN(CC)S(=O)(=O)c1ccc(N2CCOCC2)c(NC(=O)c2c3c(nc4ccccc24)CCC3)c1	ALDH1A1 inh 6.3µM (no result: IMPase inh)
CN(C(=O)CCl)C1CCCc2ccccc21 (stereo unspecified)	ALDH1A1 inh 0.4µM (no result: IMPase inh, HPGD inh)
CCCCC(=O)NNC(=S)NC(=O)c1ccc([N+](=O)[O-])cc1	ALDH1A1 inh 5.6µM (no result: IMPase inh, HPGD inh)
CCSc1nnc2c(n1)OC(CC)N(C(C)=O)c1ccccc1-2 (stereo unspecified)	none (no result: ALDH1A1 inh, HPGD inh)
CCN(C(=O)c1ccc(C(C)(C)C)cc1)c1nnc(Cn2nnc3ccccc32)s1	IMPase inh inconclusive
CCOC(=O)c1ccc(N=C2NC(=O)CS2)cc1	ALDH1A1 inh inconclusive, HPGD inh 13µM
Cn1cccc1/C=C1\CCc2ccccc2C1=O	none (no result: IMPase inh, HPGD inh)
Cc1cc(C)c(C)c(S(=O)(=O)N2CCN(c3ccc(O)cc3)CC2)c1C	ALDH1A1 inh 22µM (no result: IMPase inh, HPGD inh)
COCC(=O)N1CCC2(CCCN(Cc3ccccc3)C2)CC1	none (no result: IMPase inh)
CCOc1ccc(OCc2ccc(C(=O)N3CCCC3)o2)cc1	ALDH1A1 inh 28µM, HPGD inh inconclusive
Cc1ccc(-c2csc3nc(CSc4nnc(-c5ccc(Cl)cc5)n4C)[nH]c(=O)c23)cc1	none (no result: IMPase inh)
COCCOC(=O)c1c(C)oc2ccc(NS(=O)(=O)c3ccccc3)cc12	ALDH1A1 inh 20µM
NCCC[C@@H](CC(=O)N[C@@H]1CCNC[C@H]1C(=O)N[C@H](CC(=O)N[C@@H](CCC(=O)O)CC(=O)O)Cc1c[nH]c2ccccc12)NC(=O)C[C@H](Cc1ccccc1)NC(=O)[C@@H]1CNCC[C@H]1N	none (no result: IMPase inh)
COc1cccc(C(=O)NN2c3ccccc3CCc3ccccc32)c1	none (no result: IMPase inh)
Cc1sc(NC(=S)NC(=O)c2ccco2)c(C(N)=O)c1C	ALDH1A1 inh 3.2µM (no result: IMPase inh, HPGD inh)
O=C(c1ccc(NS(=O)(=O)c2ccccc2)cc1)N1CCCC1	ALDH1A1 inh inconclusive, HPGD inh 18µM
CCOC(=O)C1=C(c2ccccc2)N=c2s/c(=C\c3cccc(O)c3)c(=O)n2C1c1cccs1 (stereo unspecified)	none
CCc1nnc(SCc2cn3c(C)cc(C)nc3n2)n1N	ALDH1A1 inh inconclusive, HPGD inh inconclusive
C/C(=N\NC(=O)c1ccn(C)n1)c1ccc(NC(=O)C2CCCC2)cc1	HPGD inh 14.1µM (no result: IMPase inh)
O=C(Nc1ccccc1N1CCOCC1)c1cccs1	none
CC(C)(C)c1csc(NC(=O)c2ccc3nccnc3c2)n1	ALDH1A1 inh inconclusive, HPGD inh 10µM
CN(C)c1ccc(C(=S)NCc2ccco2)cc1	ALDH1A1 inh 5.01µM, HPGD inh inconclusive
CC(C)c1ccc2oc(-c3cccc(NC(=O)c4ccc5c(c4)OCCO5)c3)nc2c1	none (no result: ALDH1A1 inh, HPGD inh)
Cc1cccc(N(CC(=O)NCCSCc2ccc(Cl)cc2)S(C)(=O)=O)c1C	none (no result: ALDH1A1 inh, HPGD inh)
COC(=O)c1c(C(=O)NCc2ccccc2)ncn1CC(O)COc1ccccc1 (stereo unspecified)	ALDH1A1 inh 7.9µM
CNC(=O)C(=O)NCCCN1CCOCC1	none (no result: IMPase inh, HPGD inh)
CCCn1c(C)nc2c(NC(C)CCCN(CC)CC)nc(C)nc21 (stereo unspecified)	none (no result: IMPase inh)
Cc1ccc(-c2nnc(SCC(=O)N3CCCc4ccccc43)n2N)cc1	ALDH1A1 inh 13µM
COc1cccc(N2CCN(C3C4CC5CC(C4)CC3C5)CC2)c1 (stereo unspecified)	ALDH1A1 inh inconclusive
COc1ccc(CNC(=O)C2CC(=O)N(c3ccc(OCC(=O)N4CCCCC4)cc3)C2)cc1 (stereo unspecified)	ALDH1A1 inh inconclusive, HPGD inh 14µM
C=C(C)C(O)/C=C/c1cccc(OC)c1 (stereo unspecified)	none (no result: IMPase inh, HPGD inh)
O=C(O)c1nccnc1C(=O)N1CCN(c2ccccc2)CC1	ALDH1A1 inh inconclusive (no result: IMPase inh)
Oc1ccccc1/C=N/NC(=S)NC1CC2CC1C1C=CCC21 (stereo unspecified)	none (no result: IMPase inh, HPGD inh)
CC#CCN1c2ccccc2[C@]23C[C@@H](C(=O)OC)N(C(=O)CC(C)C)C2=NC(C(=O)OC)=C(C(=O)OC)[C@H]13	none (no result: IMPase inh)
CCN(CC)C(=S)SCC(=O)Nc1ccc(F)cc1	ALDH1A1 inh inconclusive, HPGD inh 18µM
Cc1ccccc1OCCN1CCC(Cc2ccccc2)CC1	none (no result: IMPase inh, HPGD inh)
CCOc1cccc(C2c3c(oc4cc(C)c(C)cc4c3=O)C(=O)N2c2nc(C)c(C)s2)c1 (stereo unspecified)	none (no result: ALDH1A1 inh, HPGD inh)
CNC(=O)CCc1nc(-c2ccc(C(C)(C)C)cc2)no1	none
COC(=O)C1=C(C)NC(=O)/C1=C\c1cc(C)n(-c2ccccc2C)c1C	ALDH1A1 inh inconclusive
O=C(CSc1nc(C2CCCCC2)nc2ccccc12)N1CCCC1	none (no result: IMPase inh, HPGD inh)
CCN1CCN(C(=O)N[C@H](C(=O)N[C@@H]2C(=O)N3C(C(=O)O)=C(CSc4nnnn4C)CS[C@@H]23)c2ccc(O)cc2)C(=O)C1=O	none
